Screens from PubChem BioAssay.
AMA1 RON2 block: inhibitors of Plasmodium falciparum AMA1-RON2 interaction; AID 720542; 360,000 compounds, 0.2% hits; AlphaScreen AMA1-biotinylated RON2 peptide binding; Potency, µM (top dose mostly 58.2 µM), without a hit: at the top dose activity change, negative = inhibition, most hits filed as inhibitors;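 note: 0% = vehicle wells and -100% = peptide control; nearly all actives have a fitted effect of over 45% in size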
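AMA1 (3D7) with his tag at 25 nM final met compounds first, then biotinylated RON2 peptide at 25 nM; detection used donor plus acceptor beads, 10 µg/mL apiece, read by AlphaScreen after 30 min at room temperature.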
Pf growth 96h: inhibits malaria parasite growth, 96 h. Potency, µM (highest dose often 28.7 µM), for inactives: top-dose activity change, negative = inhibition, usual class: inhibitors. P. falciparum luciferase reporter growth, 96 h. 320,000 compounds, 6.9% hits; note: % is set by controls: 0 for no effect and ±100 for the full control effect
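Compounds incubated with erythrocytes infected by luciferase-expressing P. falciparum (2% hematocrit, 0.05% parasitemia final) for 96 hours, 37 C in 5% CO2. Growth inhibition scored as decreased luciferase luminescence.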
SARS PLP yeast: SARS-CoV PLP inhibition in yeast; S. cerevisiae expressing SARS-CoV PLpro, growth rescue; Potency, µM (highest dose often 32.9 µM), for inactives: at the highest dose activity, positive = growth rescue, actives largely listed as activators; 330,000 compounds, 0.19% hits; AID 485353; calls by dose curve; note: 0% is about no effect; nearly all actives have a fitted effect of over 55% in size
NS1 function inh: influenza NS1 inhibition. Potency, µM (highest dose often 46.1 µM), for inactives: at the top dose activity, positive = more growth. 270,000 compounds, 0.4% hits; calls by dose curve; note: actives are rising curves; nearly all actives have a fitted effect of over 50% in size
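S. cerevisiae expressing influenza A NS1, grown in glucose, washed, then diluted 1:100 into pH 6.0 -URA galactose medium with 23 nl compound. Growth recovery read as OD600; NS1-free strain serves as control.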
HCV inh: inhibitors of hepatitis C virus infection; Huh7.5.1 HCVcc-Cre infection, luciferase reporter, 44 h; Potency, µM (series often up to 41.8 µM), without a hit: at the highest dose activity change, negative = inhibition, hits mostly inhibitors; 340,000 compounds, 3.4% hits; note: % is set by controls: 0 for no effect and ±100 for the full control effect
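Whole-lifecycle infectious HCVcc-Cre system; cells 1,000/well, compound then virus (~0.5 moi) added 4 h after plating, 44 h culture. Luciferase read 15 sec following 15 min substrate incubation, room temp.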
Pf growth 48h: inhibits P. falciparum growth in the first generation, 48 h; P. falciparum luciferase growth in erythrocytes, 48 h; Potency, µM (series often up to 28.7 µM), inactives show top-dose activity change, negative = inhibition, hits mostly inhibitors; 310,000 compounds, 5.9% hits; AID 504832; note: % is set by controls: 0 for no effect and ±100 for the full control effect
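Cell-based growth assay: transgenic P. falciparum expressing firefly luciferase, cultured in red cells within RPMI 1640 containing 0.5% w/v Albumax, 24 mM bicarbonate and gentamycin. A drop in luciferase activity indicates inhibition.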
* hit, by the source's call; ? = inconclusive; / = not tested or not shown; [ ] = another dose, or the depositor's remark. Only some compounds are listed: those with a hit (about 12% of all), similar ones and a draw of the others. Unless noted, calls come from the whole dose curve; as a rule, active = well fitted curve in the direction sought with a large enough effect; inconclusive = small, poorly fitted or top-dose-only effect, or another doubt; inactive = no such curve, though single readings can be large; an effect the other way counts as inactive or inconclusive. Potency is the fitted concentration of half-maximal effect.

SMILES	AMA1 RON2 block	Pf growth 96h	SARS PLP yeast	NS1 function inh	HCV inh	Pf growth 48h
c1ccc(CNC2CN3CCC2CC3)cc1 (configuration not stated)	3.7%	/	/	/	11.9%	/
COc1cccc(C2CCCN2Cc2nc(-c3sccc3C)oc2C)c1 (configuration not stated)	-3.5%	-11.3%	-2.0%	-1.9%	-16.5%	?
CCOC(=O)/C(=N/Nc1ccccc1)N1CCCc2ccccc21	?	?	?	16.9%	0.2%	14.7µM*
Cc1cc(C)c2sc(N(CCCN(C)C)C(=O)c3ccc(S(=O)(=O)N4CCCc5ccccc54)cc3)nc2c1	?	?	-2.5%	/	?	9.28µM*
CCCCn1c(=O)[nH]c(=O)c2c1nc(Cn1ncc(Cl)c(Cl)c1=O)n2CCC	-11.6%	?	2.1%	14.1%	10µM*	?
CC(CCC(=O)Nc1nncs1)C(=O)O (configuration not stated)	-0.3%	11.7µM*	-1.0%	?	18.4%	-1.4%
C[C@@H]1CN([C@@H](C)CO)C(=O)c2cc(NS(C)(=O)=O)ccc2O[C@@H]1CN(C)S(=O)(=O)c1ccccc1	0.0%	/	3.5%	/	-3.3%	/
Cc1cc(S(=O)(=O)N2CCN(c3ccccc3F)CC2)ccc1-n1cnnn1	8.7%	11.7µM*	-1.7%	-2.1%	?	-14.1%
CC(=O)c1cccc(NC(=O)c2cc(S(=O)(=O)N3CCCCC3)ccc2N2CCOCC2)c1	10.0%	/	/	/	/	/
Cn1ncc2c(N3CCN(c4ccccc4F)CC3)ncnc21	-5.9%	/	5.2%	-7.4%	?	?
O=C(c1cccnc1)N1CCN(S(=O)(=O)c2ccc(F)cc2)CC1	1.4%	?	1.2%	6.7%	20.8%	13.9%
CN(Cc1cccc(Cl)c1Cl)C(=O)c1cc(S(=O)(=O)N2CCOCC2)ccc1F	-3.1%	/	-19.3%	/	-20.2%	/
CCCCCCC(O)(c1ccccc1)C(CN1CCOCC1)c1ccccc1 (configuration not stated)	-0.2%	2.8%	-0.9%	-0.3%	?	3.29µM*
CCC1CN(C(=O)N2CCC(C(=O)Nc3ccccc3F)CC2)c2ccccc2O1 (configuration not stated)	1.4%	?	0.9%	-22.3%	?	-12.5%
Cc1ccc(OCCN2CCN(C(=O)CCC(=O)Nc3nnc(C)s3)CC2)cc1	5.4%	?	3.8%	-4.8%	9.0%	-4.6%
COc1ccc(-c2cn(-c3ccccc3)c3[n+]2CCS3)cc1	20.0%	0.104µM*	-14.4%	-0.7%	?	0.928µM*
Cc1cc2c(=Cc3ccc(N(C)C)cc3)c3ccccc3n2[n+]1C	?	/	/	/	1.26µM*	/
CC1(C)CC(N2CCCC2)=CC(=[N+]2CCCC2)C1	6.8%	0.329µM*	-3.9%	10.7%	-20.4%	1.47µM*
CC1(C)OC(=O)C(=CNC(CCC(N)=O)C(=O)O)C(=O)O1 (configuration not stated)	63.7%	11.5%	-0.1%	6.1%	22.8%	-9.0%
CC(=O)c1cccc(NC(=O)CSc2ccc(-c3ccc4c(c3)OCO4)nn2)c1	9.2%	19.6%	6.4%	17.5%	11.2µM*	72.8%
Cc1nc2cccc([N+](=O)[O-])c2n1CCCN(C)C	/	/	/	-8.7%	/	/
Cc1cccc(C)c1NC(=O)NC1(C(=O)N2CCOCC2)CCCCC1	8.2%	9.7%	1.2%	/	-15.1%	5.6%
CCCCN(C)CC(O)Cn1cc(/C=C/C(=O)c2ccc(C)cc2)c2ccccc21 (configuration not stated)	-15.9%	-8.1%	-2.0%	0.2%	12.6µM*	9.28µM*
O=C1C=C(c2cccc(Br)c2)C[C@@H](c2ccc3c(c2)OCO3)C1	-24.1%	?	-21.7%	/	-29.2%	4.65µM*
Cc1ccnc(NC(=O)c2ccccc2NC(=O)c2ccc(Cl)cc2Cl)c1	22.4%	-106.6%	5.5%	26.6%	10µM*	?
SMILES	AMA1 RON2 block	Pf growth 96h	SARS PLP yeast	NS1 function inh	HCV inh	Pf growth 48h
COc1ccc(S(=O)(=O)N2CCC(c3cc(-c4cccc5ccccc45)n[nH]3)CC2)cc1	-2.2%	?	-1.4%	?	?	?
O=C(Nc1ccccn1)c1cccc(S(=O)(=O)N2CCCC2)c1	2.2%	6.1%	2.9%	0.6%	-25.3%	14.9%
O=c1oc2ccccc2n1CCCOc1ccccc1	2.6%	11.7µM*	-4.9%	-4.9%	-0.3%	41.5%
Cc1nc(SCC(=O)N(CC(C)C)C2CCS(=O)(=O)C2)c(C#N)c(C)c1C (configuration not stated)	8.4%	-18.1%	-5.9%	/	?	?
CCOC(=O)c1c(C)[nH]c(C)c1C(=O)COC(=O)/C=C/c1cccc(F)c1	-12.7%	?	13.6%	-17.6%	-24.2%	?
O=c1[nH]c(C2CCN(S(=O)(=O)c3ccc4c(c3)OCCO4)CC2)nc2c1nnn2Cc1c(F)cccc1Cl	5.0%	-28.8%	5.0%	21.6%	-5.8%	-21.6%
O=C1C=C(c2ccc(O)cc2)C[C@@H](c2ccc(Cl)cc2)C1	-2.4%	2.33µM*	2.2%	/	-5.4%	3.7µM*
C[C@H](CO)N1C[C@H](C)[C@@H](CN(C)Cc2ccccc2)Oc2c(NC(=O)c3ccncc3)cccc2C1=O	5.9%	/	-2.8%	/	?	/
Cn1cccc1/C=N/NC(=O)c1cccs1	-4.2%	40.1%	-6.9%	-13.6%	-5.6%	80.1%
COc1ccc(C)cc1NS(=O)(=O)c1ccc2c(c1)n(C)c(=O)n2C	0.9%	5.86µM*	0.3%	3.3%	7.8%	-8.9%
COc1ccc([C@H]2CC(=O)C=C(c3cccc4c3Oc3ccccc3S4)C2)cc1OC	-21.2%	?	5.1%	/	12.6µM*	?
COc1ccc(-c2csc3ncnc(Sc4nnnn4C)c23)cc1	/	/	-20.4%	/	/	/
COc1ccc(NC2CCCN(C(=O)c3ccc4nc(C)c(C)nc4c3)C2)cc1OC (configuration not stated)	0.0%	22.8%	5.4%	3.8%	-3.3%	8.3%
